In all, about 2,100 compounds went through this assay and about 760 (36%) were called active.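 The calls were made as follows: active = thallium-flux fluorescence traces judged by eye to show enhanced or reduced glutamate response, manual score 1 or -1, so both directions (some results past the limit were not filed as active); inactive = the rest, including fluorescent or raised-baseline compounds.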 Only a sample is shown.
assay: thallium influx changes without GIRK channels – cell-based, HEK-293 rmGlu8, no GIRK, thallium flux, counter-screen for GIRK activator project, confirmation (AID 623868); settings: thallium flux fluorescence, at 10 µM, actives lie on both sides, codes: 1 enhancer, -1 blocker, 0 none, thallium stimulus containing EC20 glutamate;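 also: extra codes mark interference with 3 for fluorescent and 4 for baseline rise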

SMILES	manual score
Cc1cc(C(=O)CSc2n[nH]c(N)n2)c(C)n1-c1cc(F)ccc1F	0 (inactive)
C=CCNC(=S)Nc1nc2c(cc1C(=O)OCC)CCCC2	1 (active)
CC(/C=C\c1cccnc1)=C/C(=O)O	0 (inactive)
O=C(c1cccc(F)c1)N1CCN(Cc2ccco2)CC1	0 (inactive)
COc1ccc2c(c1)C(C)=CC(C)(C)N2C(=O)CNCc1ccc2c(c1)OCO2	0 (inactive)
CCCn1cc(NC(=O)c2cc(-c3ccccc3)on2)cn1	1 (active)
CCCCNC(=S)NC(=O)c1ccccc1Br	1 (active)
COc1cc(CNCCc2c[nH]c3ccccc23)ccc1OCc1ccc(F)cc1	0 (inactive)
CC1CCN(c2c([N+](=O)[O-])c(=O)oc3ccccc23)CC1	0 (inactive)
Cc1ccc(C2C3=C(NCCN=C3c3ccccc3)C(=O)N2c2ccccc2)cc1 (stereo not drawn)	0 (inactive)
CC(C)OC(=O)c1c(NS(=O)(=O)c2ccccc2)sc2c1CCCC2	1 (active)
N=c1c2c(-c3ccccc3)c(-c3ccccc3)n(Cc3ccccc3)c2ncn1CCCO	0 (inactive)
CCCCN(C)C1=CC2=CC(=C(C#N)C#N)CCC2CC1 (stereo not drawn)	3 (inactive)
O=C(NC(=S)NCCc1ccccc1)c1ccco1	1 (active)
Cc1cc(N2CCOCC2)n2nc(C)c(-c3ccccc3)c2n1	0 (inactive)
CC(=O)/C(=N\Nc1ccc(Cl)cc1Cl)Sc1cccc2cccnc12	1 (active)
CC(C)c1ccc(-n2cccc2/C=C2/C(=N)N3C=CSC3=NC2=O)cc1	0 (inactive)
OC(CN1C2=NCCCN2c2ccccc21)c1ccc(Br)cc1 (stereo not drawn)	0 (inactive)
O=C(CSc1ccccc1)N(c1ccc(Br)cc1)c1nccs1	0 (inactive)
CCn1c(NC(=S)Nc2ccccc2)nc2ccccc21	1 (active)
C=CCNC(=O)C1CC(=O)N(c2ccc(OCC(=O)Nc3ccccc3)cc2)C1 (stereo not drawn)	0 (inactive)
O=C(N/N=C\c1cc(Br)c(Br)o1)c1cncc(Br)c1	1 (active)
CCN1CCN(C(=O)c2ccc3c(=O)n(C4CCCC4)c(=S)[nH]c3c2)CC1	0 (inactive)
CCOC(=O)N1CCN(C(=O)CSc2ncnc3ccccc23)CC1	0 (inactive)
Cc1ccc(NC(=O)CSc2nccn2C)cc1S(=O)(=O)N1CCOCC1	0 (inactive)
COC(=O)C(NC(=O)COc1ccccc1)(Nc1nc2c(s1)CCCC2)C(F)(F)F (stereo not drawn)	0 (inactive)

SMILES	manual score
COC(=O)c1cc(NC(=O)c2ccoc2C)cc(C(=O)OC)c1	0 (inactive)
CNc1nc(Cl)nc(NC(C)(C)C)n1	0 (inactive)
CCC(=O)n1nc(-c2cccnc2)nc1NCc1ccc(OC)cc1	-1 (active)
O=C(Oc1ccccc1)c1cccc(COC(=O)c2cnccn2)c1	-1 (active)
CCOC(=O)Cc1csc(NC(=S)NC(=O)c2ccccc2Br)n1	1 (active)
CCNC(=S)NNC(=O)c1cccn(Cc2ccc(Cl)cc2)c1=O	0 (inactive)
O=c1c2c(nc3c(-c4cccc(Br)c4)c[nH]n13)CCCC2	0 (inactive)
CCOC(=O)N1CCC(NC(=O)c2cnn3c2NC(c2ccco2)CC3C(F)(F)F)CC1 (stereo not drawn)	0 (inactive)
CCOC(=O)C1=C(C)NC2=C(C(=O)C(C(=O)OCC)C(c3cccc(OC)c3)C2)C1c1ccccn1 (stereo not drawn)	-0.5 (inactive)
CC1(C)CC(=S)Nc2ccccc2S1	1 (active)
O=C(N/N=C/c1ccccn1)c1ccc(Br)cc1	1 (active)
Cc1ccc(Cn2c(SCC(=O)N3CC(=O)Nc4ccccc43)nc3ccccc3c2=O)cc1	1 (active)
COc1cccc(NC(=O)NCCCSC2CCCCC2)c1	0 (inactive)
CCn1c(-c2cc(-c3cccc(OC)c3)nc3ccccc23)n[nH]c1=S	0.5 (inactive)
O=C(COc1c(Br)cc(Br)c2cccnc12)N1CCc2ccccc2C1	1 (active)
CN=C1c2c(-c3ccccc3)c3cc(OC)ccc3n2CCN1C	0 (inactive)
CCOC(=O)C1CCCN(C(=O)c2cc(-c3ccccc3)on2)C1 (stereo not drawn)	0 (inactive)
CCCCn1c(NC(=S)Nc2ccccc2)nc2ccccc21	1 (active)
Cc1ccc(/C(O)=C2\C(=O)C(=O)N(c3cc(C)on3)C2c2cccc(Br)c2)cc1 (stereo not drawn)	-1 (active)
Cc1ccccc1NC(=S)NC(=O)c1cncc(Br)c1	1 (active)
CSC1=N/C(=C\c2ccc(Br)o2)C(=O)S1	0 (inactive)
O=C(Nc1nnc(-c2ccc3c(c2)CCCC3)o1)c1ccc(Cl)cc1Cl	1 (active)
CCOC(=O)C(C)Sc1nc2c(cnn2-c2ccc(C)cc2)c(=O)[nH]1 (stereo not drawn)	0 (inactive)
Cc1ccccc1C(=O)NC(=S)Nc1ccc(Oc2ccc(Cl)cc2)cc1	0 (inactive)
O=c1c2ccccc2[nH]c(=S)n1C1CCCCC1	1 (active)
CCCSc1nc(C)nc2c1c(=O)n(C)c(=O)n2C	0 (inactive)

SMILES	manual score
c1ccc(Cc2nnc(-c3ccccc3)o2)cc1	0 (inactive)
NS(=O)(=O)c1ccc(S(=O)(=O)N2CCCC2)cc1	0 (inactive)
O=C(NNc1ccccc1Br)C(=O)n1ccc2ccccc21	1 (active)
CCOc1cc2[nH]c(=S)n(C(C)C)c(=O)c2cc1OCC	1 (active)
C#CC(CO)N(CCN(Cc1ccccc1)C(C#C)CO)Cc1ccccc1 (stereo not drawn)	0 (inactive)
CC(=O)c1cccc(NC(=S)NC(=O)c2cccc(C)c2)c1	0.5 (inactive)
CN(C=O)CP(=O)(O)CCN1CCCC1=O	0 (inactive)
CCC(=O)Nc1nc2ccc3nc(C)sc3c2s1	0 (inactive)
COc1ccccc1NC(=O)COc1ccc(C(F)(F)F)cc1[N+](=O)[O-]	0 (inactive)
S=c1[nH]nc(-c2cc3ccccc3o2)n1Cc1ccccc1	1 (active)
Cn1c(SCC(=O)N2c3ccccc3CCc3ccccc32)nnc1-c1ccc(O)cc1	0 (inactive)
Cc1cccc2c1nc(-c1ccccc1)n1cnnc21	0 (inactive)
C/C(=N/NC(=S)Nc1ccccc1)c1ccc2c(c1)OCO2	1 (active)
COC(=O)c1ccc(CSc2nc3c(c(=O)n2-c2ccc(F)cc2)SCC3)o1	-1 (active)
CNC(=S)N/N=C1\C(=O)c2cccc3cccc1c23	1 (active)
COc1ccc(Cn2nnnc2C(c2ccccc2Cl)N2CCN(C3CCCC3)CC2)cc1 (stereo not drawn)	0 (inactive)
COc1ccc(-c2nnc(NC(=O)c3ccc(S(=O)(=O)N4CCCc5ccccc54)cc3)o2)cc1	1 (active)
Cc1ccc(NC(=S)Nc2ccc(Cl)c(Cl)c2)c(OC(F)F)c1	0 (inactive)
N#Cc1c(N)nc(SCc2ccccc2)c(C#N)c1-c1ccco1	0 (inactive)
COC(=O)c1ccc(Cl)c(NC(=O)CN2CCN(C)CC2)c1	0 (inactive)
COC(=O)c1c(NC(=O)Cc2cccs2)sc(C(=O)NC2CCCCC2)c1C	0 (inactive)
Cc1ccc(Nc2cc(C)nn2-c2nc(C)cc(=O)[nH]2)cc1	1 (active)
O=C(Nc1nnc(-c2ccc3c(c2)CCCC3)o1)c1ccccc1	1 (active)
COc1cc(Cl)cc2c1Sc1ccccc1/C2=C/CCN(C)C	0 (inactive)
Nc1c(C(O)(C(F)(F)F)C(F)(F)F)ccc2ccccc12	0 (inactive)
Cc1ccc(S(=O)(=O)c2c(C)cc(C)nc2Cl)c(C)c1	0 (inactive)

SMILES	manual score
Fc1cccc2sc(Nc3nc4cc5c(cc4s3)OCO5)nc12	0 (inactive)
Cc1ccc(C)c(Nc2c([N+](=O)[O-])cc(C(=O)N3CC(=O)Nc4ccccc43)cc2[N+](=O)[O-])c1	0 (inactive)
CCCn1c(=N)c(C(=O)NCc2ccc3c(c2)OCO3)cc2c(=O)n3cccc(C)c3nc21	0 (inactive)
CCOC(=O)c1cccc(-n2c(C)cc(C=O)c2C)c1	0 (inactive)
Cc1ccc(-c2nc3ccccc3o2)cc1NC(=S)NC(=O)c1cc2ccccc2o1	0 (inactive)
O=C1NC(=S)S/C1=C\c1ccc(SCc2ccccc2)o1	1 (active)
O=c1c2cc(N3CCOCC3)ccc2[nH]c(=S)n1Cc1ccc(Cl)cc1	0 (inactive)
CCOc1ccc(-c2nnc(NC(=O)CCCOc3cccc(C)c3)o2)cc1	0 (inactive)
COC(=O)c1sccc1NC(=O)CSc1ccccc1NS(=O)(=O)c1ccc(Cl)cc1	0.5 (inactive)
Cn1c(NCc2cccc(Br)c2)nc2ccccc21	0 (inactive)
CCOCc1c(C(=O)OCC(=O)Nc2ccc(C)c(S(=O)(=O)N(C)C)c2)oc2ccccc12	0 (inactive)
Cc1[nH]n(-c2cccc3ccccc23)c(=O)c1/C=N/c1sc2c(c1C#N)CCC2	1 (active)
Cc1ccccc1C(=O)Nc1ccccc1C(=O)N/N=C\c1ccco1	1 (active)
COc1ccc(-c2nn(-c3ccccc3)cc2/C=N/n2cnnc2)cc1OC	0 (inactive)
CCCCn1c(SCC(N)=O)nc2c(sc3ccccc32)c1=O	1 (active)
CC(C)C(=O)OCC(=O)Nc1ccc(N=Nc2ccccc2)cc1	0 (inactive)
Fc1cccc(/C=N/NC(=S)Nc2ccccc2Cl)c1	1 (active)
CC(C)(C)C1CCc2c(C(=O)N/N=C/c3cccs3)csc2C1 (stereo not drawn)	0 (inactive)
Cc1ccccc1C(=O)Nc1ccc2nc3n(c(=O)c2c1)CCC3	0 (inactive)
COc1ccc(S(=O)(=O)NCCCCCC(=O)NCCCN2CCOCC2)cc1	0 (inactive)
Oc1ccccc1CNc1ccc(Br)cn1	0 (inactive)
COCCCN1C(=O)C(=O)/C(=C(/O)c2ccc(C)cc2)C1c1ccccc1 (stereo not drawn)	-1 (active)
CC(C)NC(=S)N/N=C/c1cc(Br)ccc1O	1 (active)
N=c1c2c(ncn1CCN1CCOCC1)Oc1ccc3ccccc3c1C2c1ccccc1 (stereo not drawn)	0 (inactive)
CC1(C)NC(=O)N(CC(O)COc2ccc(-c3ccc(C#N)cc3)cc2)C1=O (stereo not drawn)	0 (inactive)

— PubChem BioAssay AID623868 (Vanderbilt High Throughput Screening Facility, 2012)
